From PubChem BioAssay (Tox21)
Results filed as inconclusive are left out. Active and inactive are the calls of the source. Calls come from the whole dose curve.

assay: qHTS assay to identify small molecule agonists of the AP-1 signaling pathway - cell viability counter screen (AID 1159525); conditions: ME-180 (cervical carcinoma) AP-1-bla cells viability, ATP luminescence, 5 h; series mostly up to 76.8 µM; viability change, negative = cytotoxic: at the top concentration; note: nearly all actives have a fitted effect of over 55% in size
Excerpt: National Center for Advancing Translational Sciences [NCATS]
NIH Chemical Genomics Center [NCGC]
U.S. Environmental Protection Agency [EPA]
National Institutes of Environmental Health Sciences [NIEHS]
National Toxicology Program [NTP]
U.S. Food and Drug Administration [FDA]
Activator protein-1 (AP-1), a transcription factor, plays an important role in tumor genesis by regulating genes involved in cell proliferation, differentiation, apoptosis, and angiogenesis. AP-1 activity is induced by a complex network of signaling pathways that involves extracellular signals, such as growth factors. The AP-1 protein complex formed from c-Fos and c-Jun binding to the AP-1 response element results in transcriptional activation of genes containing such elements within their promoter.
Low molecular weight molecules have been discovered and developed to modulate various components of these signaling pathways, for example, MAP kinase inhibitors. However, many points of pathway modulation remain untested due to the lack of chemical probes making this signaling locus of general interest.
Using a beta-lactamase reporter-gene under control of the AP-1 response element, a cell-based assay [CellSensor(TM) AP-1-bla ME-180 developed by Invitrogen Corp.] was used to measure EGF-induced signaling. The Tox21 10K library compounds were measured for their ability to positively modulate the action of EC50 EGF on reporter gene activity. Compounds were screened in a 15-pt titration series in 1536-well format. The cytotoxicity of the Tox21 compound library against this cell line was tested in parallel by measuring the intra cellular ATP content in the same wells.
Tox21 Assay Protocol Summary:
2500 cells/5uL in Opti-MEM medium containing 0.5% dialyzed FBS, 0.1 mM NEAA, 1 mM sodium pyruvate and 10 mM HEPES was dispensed into 1536-well black wall/clear bottom plates using a Multidrop dispenser and cells were cultured at 37 degrees Celsius overnight. Next day 23 nL of compounds dissolved in DMSO, positive controls or DMSO were delivered to each well using a pin tool. The plates were incubated at 37 degrees Celsius for 5 hours. 1 uL of LiveBLAzerTM B/G FRET substrate (Solution A+B+C+D) was added to each well using a Flying Reagent Dispenser. After incubated at room temperature for 2.5 hours the plates were measured on an EnVision plate reader at Excitation 405nm, Emission1=460nm and Emission 2=530nm. The %Activity was determined from the ratio of 460nm/530nm.
After the plates were read for Beta-Lactamase assay on Envision; 3 ul Cell Titer Glo (Promega) was added to measure the cytotoxicity and the plates were then incubated at RT in dark for 30 min. The luminescence was read on ViewLux (Perkin Elmer, Shelton, CT) using 6 sec exposure. ViewLux data was expressed as relative luminescence units.
For primary data analysis, raw plate reads for each titration point were first normalized relative to […] EGF control (100%) and DMSO only wells (basal, 0%).
For primary data analysis for viability assay, raw plate reads for each titration point were first normalized Tetra n-octyl ammonium bromide control (-100%) and DMSO (control, 100%).

SMILES	viability change, negative = cytotoxic
N=C(N=C(N)N)N1CCOCC1	0.134% [at 35.3 µM] (inactive)
CCN(CC)C(C)=O	-7.65% (inactive)
CC(O)C1CCCCC1 (stereo not given)	2.08% (inactive)
CN1CCC(=C2c3ccccc3CCc3sccc32)CC1	-7.91% [at 35.3 µM] (inactive)
Cc1ccccc1N=Nc1ccc(N=Nc2c(O)ccc3ccccc23)c(C)c1	-1.1% [at 35.3 µM] (inactive)
S=C(S)NCCNC(=S)S	-0.154% (inactive)
Cc1ccc(C)o1	-8.87% (inactive)
CC(C)CCCCCCOC(=O)c1ccc(C(=O)OCCCCCCC(C)C)c(C(=O)OCCCCCCC(C)C)c1	6.46% (inactive)
CC(=O)Nc1ccc(/C=N/NC(N)=S)cc1	5.07% [at 35.3 µM] (inactive)
CN1CCC(=C2c3ccccc3C=Cc3ccccc32)CC1	-2.74% [at 35.3 µM] (inactive)
CCC(C)N(C)C(=O)c1cc2ccccc2c(-c2ccccc2Cl)n1 (stereo not given)	1.9% [at 35.3 µM] (inactive)
CN(c1nccc(=O)[nH]1)C1CCN(c2nc3ccccc3n2Cc2ccc(F)cc2)CC1	-4.66% [at 35.3 µM] (inactive)
c1ccc(-c2nc[nH]c2-c2ccccc2)cc1	-0.409% [at 35.3 µM] (inactive)
CCOC(=O)CC(=O)c1cc(F)c(Cl)nc1Cl	-11.1% (inactive)
CN(C)C/C=C(/c1ccc(Br)cc1)c1cccnc1	5.58% [at 35.3 µM] (inactive)
C=C(C)C(=O)OC(C)C	19.2% (inactive)
CCCCCC/C=C/C=O	-6.3% (inactive)
Nc1ccc(C(=O)Nc2ccccc2N)cc1	-20.2% [at 35.3 µM] (inactive)
CCCCc1cc2ccccc2c(OCCN(C)C)n1	-8.34% [at 35.3 µM] (inactive)
COc1ccccc1OC(=O)Oc1ccccc1OC	1.48% [at 35.3 µM] (inactive)

SMILES	viability change, negative = cytotoxic
O=C=NC1CCC(CC2CCC(N=C=O)CC2)CC1 (stereo not given)	-4.24% (inactive)
CN1CCN(C2=Nc3ccccc3Sc3ccc(Cl)cc32)CC1	-8.54% [at 35.3 µM] (inactive)
CC1=CCC(C(C)C)C=C1 (stereo not given)	-8.62% (inactive)
CC(=O)c1c(C)c([N+](=O)[O-])c(C(C)(C)C)c([N+](=O)[O-])c1C	-30% (inactive)
CCC(=O)OC(C)(C)C1CC=C(C)CC1 (stereo not given)	2.95% (inactive)
O=C(Cl)c1c(Cl)cccc1Cl	-0.638% (inactive)
CCCCCOC(=O)c1ccc(O)cc1	-22% (inactive)
CCOC(=O)C1=NN(c2ccccc2)C(=O)C1	1.08% (inactive)
Nc1nc(CC(=O)O)cs1	3.5% (inactive)
N#Cc1cc2ccccc2c2ccccc12	-7.02% (inactive)
CC(C)c1ccc2c(C(C)C)cc(C(C)C)c(S(=O)(=O)O)c2c1	-13.6% (inactive)
CCN1CCC[C@H]1CNC(=O)c1c(OC)ccc(Br)c1OC	-8.71% [at 35.3 µM] (inactive)
Oc1ccc(Sc2ccc(O)cc2)cc1	1.66% (inactive)
Cc1cc(O)ccc1N	20.2% (inactive)
COC(Cc1ccccc1)OC	2.25% (inactive)
Oc1ccc(C(O)CNCCCCCCNCC(O)c2ccc(O)c(O)c2)cc1O (stereo not given)	1.75% [at 35.3 µM] (inactive)
COc1ccc(OC)c(OC)c1	-5.84% (inactive)
C=CC(=O)OCCOC(=O)CCC(=O)O	8.79% (inactive)
NC(N)=N/N=C/c1c(Cl)cccc1Cl	2.49% [at 35.3 µM] (inactive)
Cc1ccc(C(C)c2ccc(C)c(C)c2)cc1C	-1.58% (inactive)
